Reference: PubChem BioAssay (Tox21)
Records with an inconclusive call do not appear. Calls of active or inactive are those of the source. Unless noted, the call rests on the fitted dose curve; in most records, active means well fitted curve in the direction sought with a large enough effect in the repeat runs; inconclusive means weak or mixed curves; inactive means no such curve, though single readings can be large; an effect the other way counts as inactive or inconclusive.

Columns and labels:
[1] = qHTS assay to identify small molecule agonists of the hypoxia (HIF-1) signaling pathway - cell viability counter screen (AID 1224844; calls by dose curve; further: on the % scale 0 is the no-effect control and ±100 the full control effect; nearly all actives have a fitted effect of over 50% in size)
Outline: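 Luminescent ATP content (CellTiter-Glo, 30 min, room temperature) served as the viability measure in HRE-bla ME-180 cells exposed to compounds for 17 hrs in low-serum medium (0.5% dialyzed FBS).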

[2] = qHTS assay to identify small molecule agonists of the hypoxia (HIF-1) signaling pathway (AID 1224846; active means well fitted activation curve with a large enough effect in the signal ratio in the repeat runs, not every such curve was filed as active; the % refers to the signal ratio; further: on the % scale 0 is the no-effect control and ±100 the full control effect)
Outline: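 Measured by blue/green FRET after loading CCF4-AM: beta-lactamase expressed from a hypoxia response element in ME-180 cells. Test agents were delivered in DMSO and left 17 hrs; cells had been plated 5 hrs earlier in low-serum (0.5% dialyzed FBS) medium.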

[3] = qHTS assay to identify small molecule agonists of H2AX - cell viability counter screen (AID 1224847; calls by dose curve; further: top concentration of the series differs between compounds; on the % scale 0 is the no-effect control and ±100 the full control effect; nearly all actives have a fitted effect of over 30% in size)
Outline: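 Compounds tested at 15 concentrations were incubated 3 hr at 37C with wild-type CHO-K1 cells; cellular ATP-based luminescence (CellTiter-Glo) indicated viability.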

[4] = qHTS RealTime-Glo MT Cell Viability Assay in HepG2 cells - 24 hour (AID 1224867); further: on the % scale 0 is the no-effect control and ±100 the full control effect; nearly all actives have a fitted effect of over 50% in size
Outline: (§1)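 Real-time, nonlytic viability: 600 HepG2 cells/well mixed with NanoLuc enzyme plus prosubstrate; 5 h settle, compound (DMSO) added by pintool; luminescence monitored over 40 h at 37 C.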

[5] = A CellTox Green Cytotoxicity Assay to monitor cytotoxicity in HEK293 cells - 0 hour (AID 1224869); further: on the % scale 0 is the no-effect control and ±100 the full control effect; nearly all actives have a fitted effect of over 50% in size
Outline: (§2)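 Each value comes from one timepoint of a single continuous run in which HEK293 cells with CellTox Green were exposed to compound for up to 40 h at 37 C, dye fluorescence rising with cell death.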

[6] = qHTS RealTime-Glo MT Cell Viability Assay in HepG2 cells - 40 hour (AID 1224870); further: on the % scale 0 is the no-effect control and ±100 the full control effect; nearly all actives have a fitted effect of over 50% in size
Outline: (§3)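 Real-time viability: cells seeded at 600 per well together with NanoLuc and cell-permeant prosubstrate, compounds added after 5 h incubation. Luminescence tracked at 0, 8, 16, 24, 32 and 40 h of exposure.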

[7] = A CellTox Green Cytotoxicity Assay to monitor cytotoxicity in HEK293 cells - 40 hour (AID 1224871); further: on the % scale 0 is the no-effect control and ±100 the full control effect; nearly all actives have a fitted effect of over 45% in size
Outline: as §2

[8] = A CellTox Green Cytotoxicity Assay to monitor cytotoxicity in HEK293 cells - 24 hour (AID 1224875); further: series mostly up to about 77 µM; on the % scale 0 is the no-effect control and ±100 the full control effect; nearly all actives have a fitted effect of over 45% in size
Outline: as §2

[9] = A CellTox Green Cytotoxicity Assay to monitor cytotoxicity in HepG2 cells - 16 hour (AID 1224876); further: on the % scale 0 is the no-effect control and ±100 the full control effect; nearly all actives have a fitted effect of over 45% in size
Outline: (§4)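 Continuous culture of HepG2 cells with a membrane-impermeant DNA dye; rising fluorescence marks dead cells. Compound exposure lasted up to 40 h at 37 C, with reads every 8 h from 0 h.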

[10] = qHTS RealTime-Glo MT Cell Viability Assay in HepG2 cells - 32 hour (AID 1224877); further: on the % scale 0 is the no-effect control and ±100 the full control effect; nearly all actives have a fitted effect of over 55% in size
Outline: as §1

[11] = A CellTox Green Cytotoxicity Assay to monitor cytotoxicity in HepG2 cells - 24 hour (AID 1224878); further: on the % scale 0 is the no-effect control and ±100 the full control effect; nearly all actives have a fitted effect of over 45% in size
Outline: as §4

[12] = A CellTox Green Cytotoxicity Assay to monitor cytotoxicity in HepG2 cells - 40 hour (AID 1224879); further: on the % scale 0 is the no-effect control and ±100 the full control effect; nearly all actives have a fitted effect of over 40% in size
Outline: as §4

[13] = qHTS RealTime-Glo MT Cell Viability Assay in HEK293 cells - 0 hour (AID 1224880)
Outline: (§5)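 qHTS format; HEK293 cells with NanoLuc/prosubstrate reagent, 37 C/5% CO2 for 5 h pre-dosing; compounds 23 nL in DMSO; luminescence at each time point reflects viable cells.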

[14] = qHTS RealTime-Glo MT Cell Viability Assay in HEK293 cells - 16 hour (AID 1224872)
Outline: (§6)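 Cells + reagent dispensed (600 cells/well, HEK293) → 5 h at 37 C/5% CO2 → 23 nL compound in DMSO pinned → 40 h at 37 C → luminescence read at 0, 8, 16, 24, 32, 40 h.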

[15] = qHTS RealTime-Glo MT Cell Viability Assay in HepG2 cells - 8 hour (AID 1224873); further: on the % scale 0 is the no-effect control and ±100 the full control effect; nearly all actives have a fitted effect of over 55% in size
Outline: as §3

[16] = qHTS RealTime-Glo MT Cell Viability Assay in HEK293 cells - 32 hour (AID 1224868); further: nearly all actives have a fitted effect of over 50% in size; further: potency means the concentration at half of the fitted maximal effect
Outline: as §6

[17] = qHTS RealTime-Glo MT Cell Viability Assay in HEK293 cells - 40 hour (AID 1224874); settings: RealTime-Glo luminescence; max response: active compounds read low; further: nearly all actives have a fitted effect of over 50% in size; further: potency means the concentration at half of the fitted maximal effect; on max response: on the % scale 0 is the no-effect control and ±100 the full control effect
Outline: as §5

[18] = qHTS assay to identify small molecule antagonists of the estrogen related receptor (ERR) signaling pathway from Tox21 library (AID 1224848)
Outline: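 Reading was by luminescence 30 min after ONE-Glo addition. Before that, ERR cells at 2,000 per well had rested 6 h at 37 C/5% CO2 and then received pin-tooled compounds in DMSO for 18 h at 37 C.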

[19] = qHTS assay to identify small molecule agonists of the estrogen related receptor (ERR) signaling pathway from Tox21 library (AID 1224849; calls by dose curve; further: on the % scale 0 is the no-effect control and ±100 the full control effect; nearly all actives have a fitted effect of over 15% in size)
Outline: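 We plated ERR reporter cells, waited 6 h, added compounds in DMSO by pin tool and incubated them 18 h at 37 C. ONE-Glo was then added and luminescence read after 30 min.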

CCCc1nn(C)c2c(=O)[nH]c(-c3cc(S(=O)(=O)N4CCN(C)CC4)ccc3OCC)nc12
inactive: Potency [1] | outcome [2] | outcome [3] | outcome [4] | outcome [5] | Potency [6] | Potency [7] | outcome [8] | outcome [9] | Potency [10] | outcome [11] | Potency [12] | Potency [13]

O=C(O)c1cn(C2CC2)c2cc(N3CCNCC3)c(F)cc2c1=O
inactive: Potency [1] | outcome [3] | outcome [4] | outcome [5] | Potency [6] | Potency [7] | Potency [14] | outcome [15] | outcome [8] | outcome [9] | Potency [10] | outcome [11] | Potency [12] | Potency [13]

O=C1c2ccccc2C(=O)c2cc(O)ccc21
inactive: Potency [1] | outcome [2] | outcome [3] | outcome [4] | outcome [5] | Potency [6] | Potency [7] | outcome [15] | outcome [8] | outcome [9] | Potency [10] | outcome [11] | Potency [12] | Potency [13]

O=C(O)CCSCCC(=O)O
inactive: Potency [1] | outcome [2] | outcome [3] | outcome [4] | Potency [16] | outcome [5] | Potency [6] | Potency [7] | Potency [14] | max response [17] 0.716% | outcome [8] | outcome [9] | outcome [11] | Potency [12] | Potency [13]

CCCCS(=O)(=O)N[C@@H](Cc1ccc(OCCCCC2CCNCC2)cc1)C(=O)O
inactive: Potency [1] | outcome [2] | outcome [3] | outcome [4] | Potency [16] | outcome [5] | Potency [6] | Potency [7] | Potency [14] | outcome [15] | max response [17] -0.348% | outcome [9] | Potency [10] | outcome [11] | Potency [12] | Potency [13]

CC(C)(CCC(=O)O)C(=O)O
inactive: Potency [1] | outcome [2] | outcome [3] | Potency [16] | outcome [5] | Potency [6] | Potency [7] | outcome [15] | max response [17] 0.835% | outcome [8] | outcome [9] | Potency [10] | outcome [11] | Potency [12] | Potency [13]

COc1cc2c(cc1OC)-c1cc3ccc(OC)c(OC)c3c[n+]1CC2
active: Potency [18] 24.6 µM | Potency [16] 49.4 µM | Potency [17] 44.1 µM
inactive: Potency [1] | outcome [3] | outcome [19] | outcome [4] | outcome [5] | Potency [7] | outcome [8] | outcome [9] | Potency [10] | outcome [11] | Potency [13]

CC(C)(C)C(=O)Oc1ccc(S(=O)(=O)Nc2ccccc2C(=O)NCC(=O)O)cc1
inactive: Potency [1] | outcome [2] | outcome [3] | outcome [4] | Potency [16] | outcome [5] | Potency [7] | Potency [14] | outcome [15] | max response [17] 7.92% | outcome [8] | Potency [10] | outcome [11] | Potency [13]
